Measured values: PubChem BioAssay AID1212 (NMMLSC, 2008)
Values without a mark were called inactive. Active and inactive are the calls of the source.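 How the source made its calls: active means blocks over 60% of fluorescent estradiol binding at 10 µM; inactive means the rest.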

What follows are compounds tested against G-protein coupled estrogen receptor 1 (Homo sapiens) (UniProt Q99527) (assay: GPR30 competitive binders vs fluorescent estrogen, primary screen, cell-based, Cos7 GPR30-GFP, flow cytometry, 10 µM (AID 1212)). Settings: fluorescent estrogen competition, at 10 µM; hits give high values.

Row | SMILES | outcome | inhibition [%]
1 | COc1ccc2[nH]cc(CCN=C(N)N)c2c1 | inactive | –
2 | CC1(C)CC(CCNCc2ccc3c(c2)OCO3)(Cc2ccccc2)CCO1 (stereo not drawn) | inactive | –
3 | COc1ccc(C2(CN)CCCC2)cc1 | – | 10
4 | N=c1c[n+](CCc2ccc(O)cc2)[n-]o1 | inactive | –
5 | COc1ccc(C2(CN)CCCC2)cc1OC | inactive | –
6 | CCNCC1(c2ccc(OC)c(OC)c2)CCCC1 | – | 7
7 | O=C1C2CCN(CC2)C1Cc1ccc(O)cc1 (stereo not drawn) | inactive | –
8 | COc1cc2c(cc1OC)CC(C)(C)NC2 | – | 3
